Experiment [1] is described as follows: qHTS assay for small molecule agonists of the p53 signaling pathway - cell viability (AID 651633; calls by dose curve; further: nearly all actives have a fitted effect of over 30% in size; further: potency means the concentration at half of the fitted maximal effect). In short, it runs like this:
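p53RE-bla cells were treated with compound for 16 hours at 37 C. Cytotoxicity was then measured as CellTiter-Glo luminescence after 30 min at room temperature.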
For orientation: Quantitative high-throughput screening tests each substance at several concentrations.

Experiment [2] in a line: qHTS assay for small molecules that induce genotoxicity in human embryonic kidney cells expressing luciferase-tagged ATAD5 - cell viability (AID 651634; calls by dose curve; further: nearly all actives have a fitted effect of over 25% in size; further: potency means the concentration at half of the fitted maximal effect). In short, it runs like this: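 Cytotoxicity counterscreen in HEK293T cells bearing an ATAD5-luciferase reporter: live-cell protease activity measured by CellTiter-Fluor fluorescence after 15.5 hr compound exposure.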
A short description of experiment [3]: qHTS assay for small molecule disruptors of the mitochondrial membrane potential - cell viability (AID 720634; calls by dose curve; further: nearly all actives have a fitted effect of over 20% in size; further: potency means the concentration at half of the fitted maximal effect). The method, boiled down: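 After overnight attachment at 37 C, HepG2 cells received compound or DMSO vehicle for 1 hr. Viability is then taken from ATP-driven luminescence following a 30 min room-temperature CellTiter-Glo step.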
A short description of experiment [4]: qHTS assay to test for compound auto fluorescence at 590 nm (red) in HepG2 cells (AID 720674). The method, boiled down:
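Seeding: 2,000 HepG2 cells/well, MEM/10% FBS, overnight 37 C. Dosing: compound vs DMSO. Incubation: 1 hr, 37 C, 5% CO2. Read: fluorescence 540 ex/590 em, Rose Bengal sodium as red reference.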

A short description of experiment [5]: qHTS assay to test for compound auto fluorescence at 535 nm (green) in HepG2 cells (AID 720675).
Experiment [6] is described as follows: qHTS assay to test for compound auto fluorescence at 460 nm (blue) in HEK293 cells (AID 720678). The method, boiled down:
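Measured: blue fluorescence (Ex 405/Em 460 nm) of compound-treated HEK293 cells, incubated overnight at 37C with 5% CO2 and scaled to triamterene equivalents.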

Experiment [7] in a line: qHTS assay to test for compound auto fluorescence at 590 nm (red) in HEK293 cells (AID 720679). In short, it runs like this: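 Using HEK293 cells at 2,000 per well, the screen added 23 nL of each compound after cell attachment and incubated overnight (37C, 5% CO2). The plate reader then captured red-label fluorescence, Ex/Em 540/590nm.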
Experiment [8] in a line: qHTS assay for small molecule disruptors of the mitochondrial membrane potential (AID 720635). Further: potency means the concentration at half of the fitted maximal effect. In short, it runs like this:
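HepG2 cells exposed to compound 1 hr at 37C, then Mito-MPS dye 30 min. Ratio read of aggregate (540/590 nm) versus monomer (490/535 nm) fluorescence.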

33 molecules from PubChem BioAssay (Tox21) can be followed below.

Several values for one entry are separate records, joined by “and”; a condition that tells them apart may be missing. Equal values may be shown once. Unmarked numbers belong to inactive results. Results filed as inconclusive are left out. Activity calls are given as the source filed them. Unless noted, the call rests on the fitted dose curve; in most records, active means well fitted curve in the direction sought with a large enough effect in the repeat runs; inconclusive means weak or mixed curves; inactive means no such curve, though single readings can be large; an effect the other way counts as inactive or inconclusive.
On the % scale 0 is the no-effect control and ±100 the full control effect.

Take `O=C1c2c(O)ccc(O)c2C(=O)c2c(NCCNCCO)ccc(NCCNCCO)c21`: the Potency was 4.52 µM (active) in experiment [1] and 9.02 µM (active) in experiment [2]. Further, in experiment [3], the Potency entry is “inactive”. The fluorescence, relative to Rose Bengal in experiment [4] was 0.231% [at 18.6 µM]. Also, in experiment [5], the fluorescence, % of fluorescein control is -0.149% [at 18.6 µM]. Besides, the fluorescence, % of triamterene in experiment [6] is -0.405% [at 18.6 µM]. Moreover, in experiment [7], the fluorescence, % of fluorescent control was -1.36% [at 18.6 µM].
As to `Cc1oc(-c2ccccc2)nc1CCOc1ccc(C[C@H](Nc2ccccc2C(=O)c2ccccc2)C(=O)O)cc1`, the values for the Potency in experiment [1] and in experiment [8] were 21.7 µM (active) and 61.1 µM (active), respectively. Moreover, the Potency result in experiment [4], in experiment [5] and in experiment [6] was “inactive” throughout.
On to `CC1=C(/C=C/C(C)=C/C=C/C(C)=C\C=O)C(C)(C)CCC1`, for which the Potency entry in experiment [3], in experiment [4], in experiment [5] and in experiment [6] was “inactive” in each case. The Potency in experiment [8] is 57.9 µM (active).
With `N#CSCSc1nc2ccccc2s1`, the Potency in experiment [1] was 21.7 µM (active); in experiment [8], 30.6 µM (active). For the same molecule, the Potency entry in experiment [3], in experiment [4], in experiment [5], in experiment [6] and in experiment [7] was “inactive” each time.
For the molecule `CN(C)c1ccc(N=Nc2ccccc2C(=O)O)cc1`, the Potency in experiment [2] is 54.5 µM (active). Further, the Potency entry in experiment [3], in experiment [5], in experiment [6] and in experiment [7] was “inactive” each time.
With `O=C(O)CCn1c2c(c3ccccc31)C[C@H](NS(=O)(=O)c1ccc(F)cc1)CC2`, the Potency result in experiment [3], in experiment [8], in experiment [4], in experiment [5], in experiment [6] and in experiment [7] was “inactive” each time.
For `C=C[C@](C)(O)CC[C@@H]1[C@@]2(C)CCCC(C)(C)[C@@H]2CC[C@@]1(C)O`, the Potency in experiment [1] is 61.1 µM (active); in experiment [8], 43.3 µM (active). Further, the Potency entry in experiment [4], in experiment [5], in experiment [6] and in experiment [7] was “inactive” in each case.
For `CN(C)CCCN1c2ccccc2CCc2ccccc21`, the Potency entry in experiment [3], in experiment [4], in experiment [5], in experiment [6] and in experiment [7] was “inactive” throughout.
As to `O=C1C=CC(=O)N1c1ccccc1`, the Potency in experiment [1] and in experiment [8] was 48.6 µM (active) in each case. For the same molecule, the Potency result in experiment [5] and in experiment [6] was “inactive” in each case.
As to `C[C@H]1O[C@@H](O[C@H]2[C@@H](O)C[C@H](O[C@H]3[C@@H](O)C[C@H](O[C@H]4CC[C@@]5(C)[C@H](CC[C@@H]6[C@@H]5C[C@@H](O)[C@]5(C)[C@@H](C7=CC(=O)OC7)CC[C@]65O)C4)O[C@@H]3C)O[C@@H]2C)C[C@H](O)[C@@H]1O`, the Potency in experiment [1] is 94.4 nM (active) and 13.7 nM (active) and 30.3 nM (active); in experiment [2], 168 nM (active) and 48.6 nM (active) and 42.8 nM (active); in experiment [8], 298 nM (active) and 1.37 µM (active) and 604 nM (active). For the same molecule, the Potency entry in experiment [3], in experiment [4], in experiment [5] and in experiment [6] was “inactive” throughout.
Consider `O=C1NCCN1CCN1CCC(c2cn(-c3ccc(F)cc3)c3ccc(Cl)cc23)CC1`, for which the Potency in experiment [2] is 29.8 µM (active). The Potency result in experiment [3], in experiment [5], in experiment [6] and in experiment [7] was “inactive” each time.
With `Oc1ccc(-c2ccc(O)cc2)cc1`, the Potency entry in experiment [2], in experiment [3], in experiment [4], in experiment [5], in experiment [6] and in experiment [7] was “inactive” throughout. The Potency in experiment [8] is 43.5 µM (active).
In the case of `SCCCCCCCCS`, the Potency result in experiment [1], in experiment [3], in experiment [4], in experiment [5], in experiment [6] and in experiment [7] was “inactive” in each case.
As for `CC(C)(c1cc(Br)c(OCCO)c(Br)c1)c1cc(Br)c(OCCO)c(Br)c1`, the results for the Potency in experiment [1], in experiment [2] and in experiment [8] were 47.5 µM (active), 37.7 µM (active) and 5.97 µM (active), respectively. Also, the Potency result in experiment [3], in experiment [4], in experiment [5], in experiment [6] and in experiment [7] was “inactive” each time.
For the molecule `CC(C)(C)c1cc(/C=C2\SC(=N)NC2=O)cc(C(C)(C)C)c1O`, the Potency in experiment [1] was 68.6 µM (active); in experiment [8], 12.2 µM (active). Besides, the Potency result in experiment [3], in experiment [4], in experiment [5], in experiment [6] and in experiment [7] was “inactive” throughout.
For `c1cc2c3c(c1)ccc1cccc(c13)C2`, the Potency entry in experiment [1], in experiment [2], in experiment [4], in experiment [5], in experiment [6] and in experiment [7] was “inactive” each time. For the same molecule, the Potency in experiment [8] was 62.4 µM (active).
Regarding `CCCCCCCC/C=C\CCCCCCCC(=O)N(C)CC(=O)O`, the Potency in experiment [1] was 43.3 µM (active). The Potency result in experiment [4], in experiment [5] and in experiment [6] was “inactive” in each case.
`Cc1cc(Nc2ccc(O)cc2)ccc1N`: the Potency result in experiment [1], in experiment [4], in experiment [5], in experiment [6] and in experiment [7] was “inactive” each time. Also, in experiment [8], the Potency is 6.82 µM (active).
With `O[C@@H](c1cc(C(F)(F)F)nc2c(C(F)(F)F)cccc12)[C@H]1CCCCN1`, the results for the Potency in experiment [1] and in experiment [2] were 21.1 µM (active) and 23.7 µM (active), respectively. Also, the Potency entry in experiment [4], in experiment [5], in experiment [6] and in experiment [7] was “inactive” in each case.
In the case of `CCCCNc1c(C(=O)OCC)c(C)nc2c1cnn2CC`, the Potency entry in experiment [1], in experiment [2], in experiment [4], in experiment [5], in experiment [6] and in experiment [7] was “inactive” each time.
Take `c1ccc(Nc2cccc3ccccc23)cc1`: the Potency result in experiment [1], in experiment [4], in experiment [5], in experiment [6] and in experiment [7] was “inactive” in each case. The Potency in experiment [3] is 54.5 µM (active); in experiment [8], 43.8 µM (active) and 43.3 µM (active).
As to `CN(C)CCOC(c1ccccc1)c1ccccc1` (tested in a mixture with another compound), the Potency result in experiment [1], in experiment [2], in experiment [3], in experiment [4], in experiment [5] and in experiment [6] was “inactive” throughout. Also, the Potency entry in experiment [7] is “inactive”.
With `CCCCCCCC/C=C\CCCCCCCC(=O)NCc1ccc(O)c(OC)c1`, the Potency result in experiment [2], in experiment [3], in experiment [4], in experiment [5], in experiment [6] and in experiment [7] was “inactive” each time. For the same molecule, the Potency in experiment [8] was 11.9 µM (active).
As for `CN1[C@@H]2CC[C@@H]1CC(OC(=O)C(CO)c1ccccc1)C2` (stereo partly drawn), the Potency result in experiment [3], in experiment [8], in experiment [4], in experiment [5] and in experiment [6] was “inactive” throughout.
With `CCCCOc1ccc(C(=O)CCN2CCCCC2)cc1`, the Potency entry in experiment [2], in experiment [3] and in experiment [8] was “inactive” in each case. The fluorescence, % of fluorescein control in experiment [5] is 0.0117% [at 18.6 µM]. In addition, the fluorescence, % of triamterene in experiment [6] was 0.101% [at 18.6 µM]. The fluorescence, % of fluorescent control in experiment [7] was -0.0275% [at 18.6 µM].
With `C[Si](C)(C)Cl`, the Potency entry in experiment [1], in experiment [2], in experiment [3], in experiment [5], in experiment [6] and in experiment [7] was “inactive” throughout.
In the case of `CCCOc1sc(C(=O)N2CCC(c3cc(CN)ccc3F)CC2)c(C)c1Br`, the Potency entry in experiment [2], in experiment [3], in experiment [5], in experiment [6] and in experiment [7] was “inactive” throughout.
For `CC(C(O)c1ccccc1)N(C)CCOC(c1ccccc1)c1ccccc1` (stereo not drawn), the Potency result in experiment [2], in experiment [3], in experiment [4], in experiment [5], in experiment [6] and in experiment [7] was “inactive” throughout.
Take `COC(=O)C1=C(C)NC(C)=C(C(=O)OCCCN2CCC(c3ccccc3)(c3ccccc3)CC2)C1c1cccc([N+](=O)[O-])c1` (stereo not drawn): the Potency is 26.6 µM (active) in experiment [1] and 23.7 µM (active) in experiment [2]. Further, the Potency result in experiment [3], in experiment [4], in experiment [5], in experiment [6] and in experiment [7] was “inactive” each time.
As for `CNCC[C@H](Oc1cccc2ccccc12)c1cccs1`, the Potency result in experiment [3], in experiment [5], in experiment [6] and in experiment [7] was “inactive” in each case. Further, the Potency in experiment [8] is 13.3 µM (active).
As to `CN1[C@@H]2CC[C@H]1CC(OC(=O)C(CO)c1ccccc1)C2` (stereo partly drawn), the Potency result in experiment [3], in experiment [8], in experiment [4], in experiment [5] and in experiment [6] was “inactive” throughout.
Turning to `COc1ccccc1OCCNCC(O)COc1cccc2[nH]c3ccccc3c12` (stereo not drawn), the Potency result in experiment [1], in experiment [3], in experiment [4], in experiment [5], in experiment [6] and in experiment [7] was “inactive” in each case. Besides, the Potency in experiment [8] was 23.7 µM (active).
Regarding `S=C(SSSSSSC(=S)N1CCCCC1)N1CCCCC1`, the Potency result in experiment [1] and in experiment [3] was “inactive” in each case. In addition, the fluorescence, relative to Rose Bengal in experiment [4] was -0.0183% [at 18.6 µM]. Further, the fluorescence, % of fluorescein control in experiment [5] was -0.0182% [at 18.6 µM]. For the same molecule, the fluorescence, % of triamterene in experiment [6] was 0.0298% [at 18.6 µM]. In addition, in experiment [7], the fluorescence, % of fluorescent control is 0.199% [at 18.6 µM].
